# Data reported in PubChem BioAssay (Tox21).
# Unmarked numbers belong to inactive results. Entries that show only a call come without a potency. Activity calls are given as the source filed them. Calls follow the shape of the dose curve; as a rule, active = well fitted activation curve with a large enough effect in the repeat runs; inconclusive = weak or mixed curves; inactive = flat fitted curve, though single readings scatter.
# Assay: Caspase-3/7 induction in CHO-K1 cells by small molecules, qHTS assay (AID 1346980); also: nearly all actives have a fitted effect of over 15% in size
# Conditions: CHO-K1 caspase-3/7 induction, Caspase-Glo luminescence, 17 h; series mostly up to 92.4 µM
# From the text: National Center for Advancing Translational Sciences [NCATS]
# NIH Chemical Genomics Center [NCGC]
# U.S. Environmental Protection Agency [EPA]
# National Institutes of Environmental Health Sciences [NIEHS]
# National Toxicology Program [NTP]
# Apoptosis is a process of programmed cell death and plays a central role in the development of multicellular organisms. It is a highly regulated process and induces cell death by activating caspases, which are the members of cysteine aspartic acid-specific protease (caspase) family. Caspases involved in apoptosis are classified by their mechanism of action as initiator caspases (caspase-2, -8, -9 and -10) and executioner caspases (caspase-3, -6, and -7). Inhibition of apoptosis results in number of cancers, autoimmune diseases, inflammatory diseases and viral infection. To identify small molecule compounds that induce apoptosis, a homogeneous, luminescent Caspase-Glo 3/7 assay was used. Wild type CHO-K1 cells were used to screen Tox21 libraries for identifying caspase-3/7 activity inducers.
# CHO-K1 cells were dispensed at 1,500 per well in 5uL of culture medium into white solid bottom 1536-well plates (Corning Life Sciences, Corning, NY) using a Multidrop Combi (Thermo Scientific, Waltham, MA) dispenser. The assay plates were incubated at 37 C and 5% CO2 for 5hr, and then 23nL of compounds dissolved in DMSO and positive control were transferred using a Pintool station (Wako, San Diego, CA). The assay plates were incubated at 37C and 5% CO2 for 17hr. For caspase-3/7 activity read, 4uL of Caspase-Glo 3/7 reagent (Promega Corporation, Madison, WI) was added to each well of the assay plates using Flying Reagent Dispenser (FRD, Aurora Discovery, San Diego, CA) and incubated the assay plates at room temperature for 30min. The luminescence signal was quantified using a ViewLux plate reader (Perkin Elmer, Shelton, CT).
Compound,Potency,caspase-3/7 activation
CC/C(=N\OC/C=C/Cl)C1=C(O)CC(C2CCOCC2)CC1=O (stereo not given),inactive,–
CCN(C)N=O,inactive,–
CC1C(=O)C[C@]2(C(C)C)C[C@H]12 (stereo not given in full),inactive,–
c1ccc(C2CC2)c(OCC2=NCCN2)c1,inactive,–
C=CC(=O)OCC(C)C,inactive,–
COC(=O)C(Cl)C(=O)OC,inactive,–
COC(=O)c1cncn1C(C)c1ccccc1 (stereo not given),inactive,–
COc1c(C(C)(C)C)cc([N+](=O)[O-])c(C)c1[N+](=O)[O-],inactive,–
ClCc1ccccc1,inactive,–
Cc1ccccc1CCl,inactive,–
CN(C)c1ccc(N(C)C)cc1,inactive,–
Cn1cc[n+](C)c1 (tested in a mixture with another compound),inactive,–
N#C/C(N)=C(/N)C#N,inactive,–
C=CCCl,inactive,–
CC(=O)[C@H]1CC[C@H]2[C@@H]3CC[C@H]4C[C@](C)(O)CC[C@]4(C)[C@H]3CC[C@]12C,inactive,–
CC(=O)C(C)(C)C,inactive,–
O=C(Nc1ccccc1)Nc1cnns1,inactive,–
C[N+](C)(C)CCCl,inactive,–
Brc1ccccc1,inactive,–
Nc1ccc([N+](=O)[O-])cc1[N+](=O)[O-],inactive,–

Compound,Potency,caspase-3/7 activation
CCOc1ccc(C(C)(C)COCc2cccc(Oc3ccccc3)c2)cc1,inactive,–
C[C@]12CC[C@H]3[C@@H](CCC4=CC(=O)CC[C@@H]43)[C@@H]1CC[C@@H]2OC(=O)CCC1CCCCC1,inactive,–
NNC(=O)c1cccnc1,inactive,–
CCOP(=O)(OCC)O/C(=C/Cl)c1ccc(Cl)cc1Cl,inactive,–
COCC(C)N(C(=O)CCl)c1c(C)csc1C (stereo not given),inactive,–
O=C1C(=O)c2cccc3cccc1c23,inactive,–
CCOC(=O)[C@]1(c2ccccc2)Oc2ccccc2[C@@H]1N,inactive,–
CCOS(C)(=O)=O,inactive,–
COc1nn(CSP(=S)(OC)OC)c(=O)s1,inactive,–
CCCCCCC#N,inactive,–
O=S(=O)(Cl)c1ccccc1,inactive,–
CNP(=O)(OC)Oc1ccc(C(C)(C)C)cc1Cl (stereo not given),inactive,–
C[C@H]1CNCCc2ccc(Cl)cc21,inactive,–
O=[N+]([O-])c1ccccc1CCl,inactive,–
C=CCC1([C@H](C)CCC)C(=O)NC(=O)NC1=O,inactive,–
CO[C@@H]1[C@H](OC(=O)NC(=O)CCl)CC[C@]2(CO2)[C@H]1[C@@]1(C)O[C@@H]1CC=C(C)C,–,1.61% [at 19 µM]
CCC(COC(=O)c1cc(OC)c(OC)c(OC)c1)(c1ccccc1)N(C)C (stereo not given),inactive,–
c1ccc(CN2CCNCC2)cc1,inactive,–
COc1nn(C(=O)NS(=O)(=O)c2ccccc2OC(F)(F)F)c(=O)n1C,inactive,–
C=CCN1CC[C@]23c4c5ccc(O)c4O[C@H]2C(=O)CC[C@@]3(O)[C@H]1C5,inactive,–
